# Screening data (PubChem)
# CFTR F508del cor = F508del CFTR correction, initial screen, CFBE line, single point; CFBE cells, YFP halide quenching; stimulated with forskolin plus potentiator P3; % fluorescence drop versus neutral controls; activity (quench increase), % at 7.58 µM; 0.36% of 350,000 active;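 active means mean added fluorescence quench of at least 8% versus neutral control, with both replicates also reaching 8%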;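 further: cells transiently co-express mutant CFTR-F508del with the halide-sensitive YFP; corrector assay measuring rescue of mutant channel to the surface after 24 h compound exposure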
# 697 NFkB inh = inhibitors of PMA/ionomycin-induced NF-kB reporter, 697 cells, primary screen, B-cell NF-kB inhibitor project, cell-based, luminescence, uHTS | 697 B-cell NF-kB luciferase reporter, 16 h | inhibition, % at 4 µM | 0.33% of 330,000 active | AID 435022, 2010; in the data active means inhibition above about 35%
# HIF act = HIF pathway transcriptional activators, primary screen, cell-based, U2OS HRE-luciferase, luminescence; 0.32% of 300,000 active; U2OS HRE-luciferase reporter; normalized: DMSO 0%, desferrioxamine 100%; AID 1910, 2009; activation, % at 7.5 µM (by protocol);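 active means mean activation of at least 10% of the iron chelator positive control signal, with at least half of replicates also reaching 10%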
# Jurkat NFkB inh = inhibitors of induced NF-kB luciferase reporter, primary screen, TCR NF-kB activation inhibitor project, cell-based, luminescence, uHTS; Jurkat, PMA/ionomycin-induced NF-kB luciferase reporter; inhibition, % at 4 µM; 0.53% of 330,000 active; in the data active means inhibition above about 50%
# Numbers stand for hits; - = inactive; . = not tested or not shown. An excerpt weighted towards active compounds, which were near 0.93% of everything screened.
SMILES,CFTR F508del cor,697 NFkB inh,HIF act,Jurkat NFkB inh
COc1ccc(C#Cc2ccc3c(c2)[C@H]2[C@H](CCN2Cc2ccncc2)[C@H](CO)N3)cc1,-,.,.,.
COC(=O)[C@H](CCSC)NC(=O)Cn1cc(C)c(=O)[nH]c1=O,8.7,.,.,.
CC(C)NC(=O)N1CCCCN2[C@H](CO)[C@@H](c3ccc(C#Cc4ccccc4F)cc3)[C@H]2C1,-,.,.,.
C[C@@H]1CN([C@@H](C)CO)C(=O)c2cccc(NC(=O)CCCCCC(=O)Nc3ccccc3N)c2O[C@H]1CN(C)S(=O)(=O)c1cn(C)cn1,-,.,.,.
COc1ccc(S(=O)(=O)N2CC[C@@H]3[C@H]2c2cc(-c4ccc(C#N)cc4)ccc2N[C@@H]3CO)cc1,-,.,.,.
N#C/C(=C\c1ccc(/C=C(/C#N)c2nn(CCO)c(N)c2C#N)cc1)c1nn(CCO)c(N)c1C#N,.,-,155,-
CCCc1nc(SC2CCCC2)c2c(=O)n(C)c(=O)n(C)c2n1,8.1,-,-,-
Cc1ccc(S(=O)(=O)Nc2ccc3c(c2)C(=O)N([C@H](C)CO)C[C@H](C)[C@H](CN(C)Cc2ccc(C(F)(F)F)cc2)O3)cc1,-,.,.,.
Cc1ccc(OCC(=O)Nc2ccc(CN3CCCCC3)cc2)c(C)c1,8.3,-,-,-
O=C(N/N=C/c1ccccn1)c1ccc(Cl)cc1,-,-,12,-
C[C@@H]1CN([C@H](C)CO)C(=O)c2cccc(NC(=O)c3ccc(-c4nccs4)cc3)c2O[C@@H]1CN(C)CC1CC1,-,.,.,.
C(=C\c1ccco1)/C1=NN(c2ccccc2)C(c2ccco2)C1 (stereo not drawn),.,-,-,-
O=C(C(Cc1ccccc1)n1cccc1)N1CCCCC1 (stereo not drawn),10,-,-,-
Nc1ccn([C@@H]2O[C@H](C(=O)NCC(F)(F)F)[C@@H](O)[C@H]2O)c(=O)n1,10,.,.,.
COC(=O)c1cccc(Cn2cc([N+](=O)[O-])cn2)c1,.,-,-,-
O=c1c2ccccc2nc(N/N=C/c2c(O)ccc3ccccc23)n1O,.,-,15,-
O=C1O[C@@H](c2ccccc2)[C@@H](c2ccccc2)N2[C@@H](c3ccccc3OCCO)[C@]3(C(=O)Nc4ccc(C#CCCO)cc43)[C@@H](C(=O)O)[C@H]12,-,.,.,.
C[C@@H]1CN([C@H](C)CO)S(=O)(=O)c2ccc(C#Cc3ccncc3)cc2O[C@@H]1CN(C)C(=O)C1CCOCC1,-,.,.,.
c1ccc(-n2nnnc2Sc2ncnc3sc4c(c23)CCCC4)cc1,.,-,-,-
COc1ccc(CC(=O)Nc2cccc(-c3nnc(-c4ccccc4)o3)c2)cc1OC,.,.,376,.
C[C@@H]1CN([C@@H](C)CO)C(=O)Cc2cc(N(C)C)ccc2O[C@@H]1CN(C)Cc1ccc(C(=O)Nc2ccccc2N)cc1,15,.,.,.
COc1cc2cnc(C3=CCCCC3)cc2cc1OC,-,-,.,-
Cc1cc(C)n(CCC(=O)N/N=C/c2ccc(O)cc2)n1,.,-,-,-
COCCn1c(-c2ccc(OC)cc2)cnc1SCC(=O)Nc1ccc(OC)cc1OC,.,-,21,-
O=C(CCSc1nc2ccccc2s1)N/N=C/c1c(O)ccc2ccccc12,-,-,11.0,-
SMILES,CFTR F508del cor,697 NFkB inh,HIF act,Jurkat NFkB inh
C[C@H]1CN([C@@H](C)CO)C(=O)c2cccc(NC(=O)C3CCOCC3)c2O[C@H]1CN(C)CC1CCCCC1,-,.,.,.
CO[C@H](CN(C)S(=O)(=O)c1ccc(C)cc1)[C@@H](C)CN([C@H](C)CO)S(=O)(=O)c1cccc(Cl)c1,-,.,.,.
CCOC(=O)C1CCN(C(=O)C2CCCN(c3ncnc4c3nc3n4CCCCC3)C2)CC1 (stereo not drawn),-,-,400,-
C[C@H]1CN([C@@H](C)CO)C(=O)c2cc(-c3cccc(F)c3)cnc2O[C@H]1CN(C)C(=O)C1CC1,-,.,.,.
Cc1ccc(S(=O)(=O)N(C)C[C@@H]2OCCCC[C@@H](C)Oc3ccc(NS(=O)(=O)c4cn(C)cn4)cc3C(=O)N([C@@H](C)CO)C[C@H]2C)cc1,-,.,.,.
COc1cccc(-c2nnc(SCC(=O)NC3CCS(=O)(=O)C3)n2C)c1 (stereo not drawn),21,-,.,-
CC(C)NC(=O)N(C)C[C@H]1OCCCC[C@@H](C)Oc2ccc(NC(=O)c3ccccc3)cc2C(=O)N([C@@H](C)CO)C[C@H]1C,-,.,.,.
C=C1SC(Nc2c(C)cccc2C)=NC12CCCCC2,-,-,-,-
COc1cccc2c1C(=O)C=C(C)C2=O,15.7,-,.,-
Nc1nc2nc(-c3cccs3)cc(C(F)(F)F)n2n1,-,-,24,-
O=C(Nc1ccc(Cl)cc1)N[C@@H]1CC[C@H](CCn2cc(Cc3ccccc3)nn2)O[C@H]1CO,-,.,.,.
COc1cc(C(O)CO)ccc1OS(=O)(=O)O (stereo not drawn),10.0,-,.,-
CC(=O)Nc1ccc2ccccc2c1,.,-,-,-
CO[C@@H]1CN(C)C(=O)c2ccc(NC(=O)C3CC3)cc2OC[C@@H](C)N(CCC(F)(F)F)C[C@H]1C,-,.,.,.
Cc1ccc(-c2nnc(Sc3nc4ccccc4o3)c3ccccc23)cc1,.,-,94,-
CCOC(=O)C1CCCN(C(=O)c2ccc3nc(-c4ccccc4)c(-c4ccccc4)nc3c2)C1 (stereo not drawn),-,-,17,-
COc1ccc(OCC(=O)N/N=C/C=C/c2ccccc2)cc1,9.0,-,-,-
C[C@H](CO)N1C[C@H](C)[C@H](CN(C)C(=O)NC2CCCCC2)Oc2cc(C#Cc3cccc(F)c3)ccc2S1(=O)=O,8.4,.,.,.
Cc1sc2ncnc(Sc3nnnn3-c3ccc(Cl)cc3)c2c1C,.,-,17,-
Cc1noc(C)c1COC(=O)C1CC(O)CN1S(=O)(=O)c1ccc(Cl)cc1 (stereo not drawn),.,-,61.1,-
CC(C)CC(=O)Nc1ccc2oc(-c3cccnc3)nc2c1,.,-,-,-
COc1ccc(CNC(=S)N/N=C/c2ccc(O)c(OC)c2)cc1,-,-,20.5,-
C[C@H](CO)N1C[C@H](C)[C@H](CN(C)Cc2ccncc2)Oc2cc(C#CC3CC3)ccc2S1(=O)=O,-,.,.,.
Cc1ccc(/C=N/NC(=O)CN2CCN(Cc3ccccc3Cl)CC2)o1,-,-,143,-
CCN(CC)CC(=O)Nc1ccc(-c2nc3cc(NC(=O)CN(CC)CC)ccc3o2)cc1,.,-,-,-
SMILES,CFTR F508del cor,697 NFkB inh,HIF act,Jurkat NFkB inh
Cc1snc2sc(C(=O)c3ccc(Br)cc3)c(N)c12,.,-,-,-
Nc1ccc(C(=O)NNC(=O)C2COc3ccccc3O2)cc1[N+](=O)[O-] (stereo not drawn),-,-,-,-
Oc1[nH]c2ccc(Br)cc2c1N=NC(=S)N1CCOCC1,-,-,161,-
COCC#Cc1ccc2c(c1)O[C@H](CN(C)S(C)(=O)=O)[C@@H](C)CN([C@@H](C)CO)S2(=O)=O,-,.,.,.
Cc1ccc(S(=O)(=O)N2CCOCC2)cc1NC(=O)CSc1nnc(COc2ccccc2F)n1N,28,.,.,.
O=C(CC1CC1)N1[C@@H](CO)[C@@H]2c3ccccc3N(S(=O)(=O)c3ccc(F)cc3)C[C@@H]21,-,.,.,.
O=C1CCCC2=C1C(Cc1ccccc1)C1=C(CCCC1=O)O2,.,-,350.7,-
O=C(C[C@@H]1CC[C@H]2[C@@H](COC[C@H](O)CN2Cc2ccccc2)O1)N[C@@H]1CCN(Cc2ccccc2)C1,-,.,.,.
